In the supplement of paper PMC10646978:
± gives the standard deviation.

Key:
Conditions in all cases: modulator concentration 10 µM
[1] = system: RAW-Dual (murine macrophage reporter line); assay: NF-kB reporter (SEAP) activity fold change vs agonist alone; higher = enhanced NF-kB activity
Summary of the method: (§1)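 Overnight stimulation with a PRR agonist followed pre-incubation for 1 hour at 37 °C with compound at 10 μM final. This was done in RAW-Dual murine macrophage reporter cells seeded at 50 000 per well in 384-well plates. NF-κB (SEAP, QUANTI-Blue absorbance at 620 nm) and IRF (Lucia luciferase, QUANTI-Luc luminescence) were read from the supernatant. Each reporter's fold change relative to the mean agonist-only control on the same plate was averaged over replicate plates.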

[2] = system: RAW-Dual (murine macrophage reporter line); assay: IRF reporter (Lucia luciferase) activity fold change vs agonist alone; higher = enhanced IRF activity
Summary of the method: as §1

[3] = system: RAW-Dual (murine macrophage reporter line); assay: viability score (confluency relative to resting cells, overnight) (fraction); higher = more viable, active = viable (0.7 or more)
Summary of the method: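 A compound met the cutoff when both of two confluency masks exceeded 70% of resting cells. Those masks were made with IncuCyte software from IncuCyte images of RAW-Dual macrophages treated overnight at 10 μM final. This is the basis of the viability score, which is confluency relative to resting cells.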

[4] = agonist: CpG ODN 1826 0.5 ug/mL

Structure (SMILES)	NF-kB reporter [1, 4]	NF-kB reporter ([1]; agonist: LPS 0.1 ug/mL)	NF-kB reporter ([1]; agonist: MPLA […])	IRF reporter ([2]; agonist: 3'3'-cGAMP 10 ug/mL)	IRF reporter ([2]; agonist: LPS 0.1 ug/mL)	IRF reporter ([2]; agonist: MPLA […])	viability score [3]
NC(=O)CN1C(=O)C2C3c4ccccc4C(c4ccccc43)C2C1=O (stereo not drawn)	1.1 ± 0.083	0.962 ± 0.073	0.965 ± 0.036	0.938 ± 0.065	0.946 ± 0.092	0.976 ± 0.15	0.995 (active)
CN1CCN2c3ccccc3Cc3ccccc3C2C1.Cl (stereo not drawn)	1 ± 0.14	1.07 ± 0.34	0.835 ± 0.058	0.68 ± 0.032	1.32 ± 0.3	1.2 ± 0.13	0.307 (inactive)
O=C(Nc1ccc(F)cc1)c1ccco1	0.904 ± 0.074	1.11 ± 0.12	1 ± 0.038	0.879 ± 0.15	1.03 ± 0.042	0.915 ± 0.11	0.996 (active)
CCN(CC)Cc1cc(Nc2ccnc3cc(Cl)ccc23)ccc1O.Cl.Cl	0.199 ± 0.011	0.753 ± 0.073	0.774 ± 0.046	1.19 ± 0.075	1.03 ± 0.11	1.47 ± 0.16	0.873 (active)
CN1CC(O)C2=C/C(=N/NC(N)=O)C(=O)C=C21 (stereo not drawn)	0.855 ± 0.048	1 ± 0.084	0.927 ± 0.065	0.99 ± 0.046	1.09 ± 0.18	1.24 ± 0.44	0.665 (inactive)
CC(Oc1ccccc1)C(=O)NCc1cc(-c2ccncc2)n(C2CCCC2)n1 (stereo not drawn)	1.35 ± 0.1	1.24 ± 0.11	1.13 ± 0.12	1.02 ± 0.067	1.02 ± 0.064	1.12 ± 0.086	1 (active)
Cn1c(=O)cc(N2CCC[C@@H](N)C2)n(Cc2ccccc2C#N)c1=O	1.19 ± 0.25	1.25 ± 0.28	2.23 ± 1.3	0.958 ± 0.031	1.3 ± 0.35	1.33 ± 0.26	0.99 (active)
O=C(Nc1nc2ccccc2n1CCN1CCOCC1)C1CCCCC1	1.03 ± 0.1	1 ± 0.088	0.933 ± 0.068	1.03 ± 0.039	1.55 ± 0.27	1.07 ± 0.12	1.02 (active)
Cc1nccn1CC1CCc2c(c3ccccc3n2C)C1=O.Cl.O.O (stereo not drawn)	0.604 ± 0.09	0.917 ± 0.11	0.765 ± 0.044	0.832 ± 0.025	1.35 ± 0.14	1.01 ± 0.15	0.284 (inactive)
